This is a sample that favours compounds with a hit; in the whole collection about 21% have one here.
ClpP mod: qHTS Assay for Activators of ClpP; ATP-dependent Clp protease proteolytic subunit (Bacillus subtilis (strain 168)), P80244; purified B. subtilis ClpP, FRET peptide cleavage, 20 min; Potency, µM (top dose mostly 57.5 µM), for the others: top-dose activity change, negative = active; hit rate 1.9% among 340,000; active means well fitted falling curve with a large enough effect; inconclusive means small, poorly fitted or top-dose-only effect; inactive means no such curve, though single readings can be large or run the other way; further: potency means the concentration at half of the fitted maximal effect; the source files actives as falling curves though it sought activators and does not explain the sign; nearly all actives have a fitted effect of over 65% in size
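Purified B. subtilis ClpP, 10 microg/mL final in Tris/HCl pH8 with KCl, BSA, glycerol and Tween-20, cleaved an Abz/nitrotyrosine-quenched decapeptide. Fluorescence (ex 320, em 430) was read at 0 and 20 min at room temperature. Delta was normalized to 5.8 microM ADEP and DMSO/no-enzyme controls.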
DRD3 antagonist: blocks the human D3 dopamine receptor | AID 652054 | max response, negative = inhibition, % | P35462 | hit rate 2.5% among 360,000 | D3R cells, DiscoveRx beta-arrestin luminescence, antagonist mode; stronger effect = lower value; in the data active means max response below about -50%; inconclusive means no clear call, values can overlap the other calls; further: on the % scale 0 is the no-effect control and ±100 the full control effect
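Cells expressing the human receptor were seeded at 1500 cells/well, incubated overnight at 37 degrees C in 5% CO2, then exposed to library compounds with dopamine controls for 90 minutes at 37 degrees C before luminescent detection.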
IL-1B inflam inh: inflammasome signaling inhibition, IL-1 beta readout; THP-1 LPS/ATP IL-1B secretion, AlphaLISA, 16 h; stronger effect = lower value; activity change, % at 57.5 µM; AID 743279; hit rate 4.7% among 360,000; in the data active means activity change below about -50%; inconclusive means mostly about -30% to -49%; further: on the % scale 0 is the no-effect control and ±100 the full control effect
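Secreted IL-1B measured by AlphaLISA bead assay after 16 h compound exposure of THP-1 cells; compounds (final up to 57.5 uM) added 1 h before LPS (250 ng/mL) and ATP (1.25 mM) stimulation; lower signal means less secretion.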
D3 ag: agonists of human D3 dopamine receptor; P35462; D3R DiscoveRx beta-arrestin cells, luminescence, 90 min; max activation, %; hit rate 0.58% among 410,000; AID 652048; in the data active means max activation above about 30%; further: 0% is about no effect
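Agonist-mode cell screen: cells plated at 1500/well and incubated overnight at 37 °C, then exposed to library compounds for 90 min at 37 °C. Detection reagent was added for 30–60 min at room temperature, and luminescence was read.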
DT40 TDP1 no CPT: qHTS for Inhibitors of human tyrosyl-DNA phosphodiesterase 1 (TDP1): qHTS in cells in absence of CPT; AID 686978, 2013; DT40 Tdp1-/- hTDP1 cells, no CPT, ATP luminescence, 48 h; Potency, µM (highest dose often 46.2 µM), inactives show at the top dose activity change, negative = growth inhibition, most hits filed as inhibitors; hit rate 15% among 420,000; further: potency means the concentration at half of the fitted maximal effect; on the % scale 0 is the no-effect control and ±100 the full control effect; nearly all actives have a fitted effect of over 55% in size
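No-CPT arm: Tdp1-/-;hTDP1 DT40 cells (400/well) plus compounds, incubated ≥48 hr at 37 °C. Readout CellTiter-Glo luminescence.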
DT40 TDP1 CPT: DT40-hTDP1 cell growth loss with CPT | hit rate 12% among 420,000 | AID 686979 | chicken DT40 Tdp1-/-;hTDP1 cells + 20 nM CPT, ATP luminescence, 48 h | Potency, µM (top dose mostly 46.2 µM), for the others: at the top dose activity change, negative = growth inhibition, hits mostly inhibitors; further: potency means the concentration at half of the fitted maximal effect; on the % scale 0 is the no-effect control and ±100 the full control effect; nearly all actives have a fitted effect of over 55% in size
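Chicken DT40 Tdp1-/- cells stably complemented with human TDP1 were seeded at 400 cells/well in medium containing 20 nM camptothecin, exposed to pin-transferred compounds, and grown at 37 °C for at least 48 hr. Viability was read as ATP luminescence.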
Active calls of the source: *; ? = inconclusive; · = no result shown. Unless noted, the call rests on the fitted dose curve; in most records, active means well fitted inhibition curve with a large enough effect; inconclusive means small, poorly fitted or top-dose-only effect; inactive means flat fitted curve, though single readings scatter.

SMILES	ClpP mod	DRD3 antagonist	IL-1B inflam inh	D3 ag	DT40 TDP1 no CPT	DT40 TDP1 CPT
CCC(=O)N1CCN(c2nc3ccc(Br)cc3s2)CC1	1%	-2	-19	-4	18µM*	?
O=C1CCN(CCc2ccccc2)CCN1[C@H](CSc1ccc(Br)cc1)Cc1ccccc1	0%	-57*	-11	-52	15µM*	16µM*
Cc1ccccc1N=Nc1c(C)[nH]n(C(N)=S)c1=O	-7%	-23	0	-4	1.2µM*	1.2µM*
Cc1cccc(CSc2ncnc3ccccc23)c1	·	3	1	-5	?	-25%
Cc1ccc(C(=O)N2CC(C)SC2=Nc2cccc(S(=O)(=O)N(C)C)c2)cc1 (configuration not stated)	-1%	5	13	-7	?	29µM*
COc1cc(C2c3c(-c4c(C)cc(C)cc4O)n[nH]c3C(=O)N2Cc2ccco2)cc(OC)c1OC (configuration not stated)	-2%	·	·	-9	-27%	-30%
O=[N+]([O-])c1c(NCCCO)cc(SCc2ccco2)c2nonc12	2%	-63*	-97*	-7	21µM*	15µM*
Cc1ccc(NC(=O)NC2=NN(c3ccccc3)C(=O)/C2=C2/CCCN2C)cc1	0%	3	-18	2	3%	1%
NC(N)=N/N=C/c1ccc(OCc2ccc(Cl)cc2)cc1	-4%	15	-94*	-6	?	21µM*
Cc1ccc2c(c1)CCCN2C(=O)c1cccs1	-1%	8	17	-12	-2%	-7%
CC(C)OC(=O)c1c2c(n3ccccc13)C(=O)c1ccccc1C2=O	·	51	0	23	13µM*	15µM*
CCN(CC)c1ccc2cc(C(C)=O)c(=O)oc2c1	1%	1	30	-7	0%	-7%
c1ccc(C[C@H]2CN=C(Nc3ccccc3)N2CC2CCCC2)cc1	-2%	1	-70*	-6	12µM*	10µM*
CS(=O)(=O)c1ccc(-c2sc3cc4c(cc3c2C(=O)NN2CCOCC2)OCO4)cc1	?	15	6	7	-20%	?
COc1cc(/C=N/Nc2nc(Nc3ccccc3)nc(N3CCCCC3)n2)ccc1OCC(=O)O	·	-3	6	-10	?	?
CCCOc1ccc(Cl)cc1/C=C1/C(=O)ON=C1C	·	5	4	-4	?	29µM*
COc1cccc(-n2c(-c3ccco3)nc3nc4ccccc4nc32)c1	-7%	-8	6	0	-19%	-5%
CCCCNC(=O)C1CCN(S(=O)(=O)c2cc(Br)cc3c2N(C(=O)CC)CC3)CC1	0%	·	·	1	-23%	-3%
CN(C)c1ccc(N=Nc2ccc(/C=C/c3ccnc4ccccc34)cc2)cc1	1%	·	·	·	18µM*	?
C[C@H]1COc2cccc(N3CCN(Cc4ccccc4F)CC3)c2S(=O)(=O)N1	-1%	-2	21	-1	?	-11%
Cc1ccccc1Nc1sc(C(=O)c2ccc(F)cc2)c(N)c1C(=O)NCCc1ccccc1	-4%	·	·	-7	18µM*	?
O=C(NC1CCN(Cc2ccccc2Cl)CC1)c1ccccc1	-5%	?	2	-7	?	-24%
ONC(=Nc1ccc(Cl)cc1)c1ccc(Cl)cc1	-2%	-14	10	-6	-21%	-1%
O=c1c(-c2ccc(F)cc2)nc2cnc(Oc3ccccc3)nc2n1C[C@H]1CCCO1	·	·	·	·	?	-28%
Cc1cc(C)cc(NC(=S)N2CCC(C(=O)c3ccc(F)cc3)CC2)c1	2%	84	-10	-1	-4%	-7%
SMILES	ClpP mod	DRD3 antagonist	IL-1B inflam inh	D3 ag	DT40 TDP1 no CPT	DT40 TDP1 CPT
COc1cc(C(=O)N/N=C(\Cc2ncc[nH]2)c2ccccc2)cc(OC)c1OC	·	0	69	-4	5.2µM*	2.1µM*
CC(C)C[C@H]1CN([C@@H](CC(C)C)CN2CCC[C@H]2CN2C(=O)C(=O)NC[C@@H]2Cc2ccccc2)C(=O)C(=O)N1CCc1ccccc1	0%	0	8	-2	4%	3%
CCc1ccccc1-n1ncc(C(=O)Nc2ccc(OC)cc2)c1C	·	0	-65*	4	?	-7%
CC(C)(Oc1ccc(Cl)cc1)C(=O)Nc1ccc(-c2nc3ncccc3o2)cc1	4%	·	·	3	18µM*	16µM*
Cc1ccc(CNn2cn[nH]c2=S)cc1	0%	6	0	6	-23%	-2%
CCOc1cc(C(=O)Nc2cc(C)ccn2)cc(OCC)c1OCC	0%	6	-2	-3	?	18µM*
COC(=O)CCC(=O)Nc1sc2c(c1C#N)CCCC2	28µM*	0	11	-12	4.6µM*	4.6µM*
CC(C)(C)N(Cc1ccccc1)C(=O)COC(=O)CCN1C(=O)C2CC=CCC2C1=O (configuration not stated)	0%	0	24	13	-15%	-3%
Cc1cc(C)c(NC(=O)CSc2nc3c(c(=O)n2C)SC(C)C3)c(C)c1 (configuration not stated)	-1%	32	-6	4	13µM*	21µM*
Cc1ccc(CNC(=O)c2cccn2-c2nnc(N3CCCCC3)s2)cc1	-5%	·	·	-10	23µM*	21µM*
CN(C)S(=O)(=O)c1ccc(C(=O)NCc2cccs2)cc1	0%	-14	-5	-6	1%	2%
CC[C@]12c3[nH]c4cc(CCC(=O)N(C)C)ccc4c3CCN1C(=O)[C@@H](CC(=O)NCc1ccco1)C[C@@H]2C(=O)N1CCN(C(=O)C2CC2)CC1	-12%	3	-3	-24	-5%	-11%
O=C(N[C@@H](Cc1ccccc1)C(=O)N1CCC2(CC1)NCCc1[nH]cnc12)c1cccc(Br)c1	-2%	1	?	-2	6.5µM*	10µM*
